Among the data in PubChem BioAssay (EPA / NIEHS) are outcome and AC50 values, retold here.

Values joined by “and” are separate entries in the source; they are usually repeats but may differ in a detail not shown here. Identical values can stand only once. Active and inactive are the calls of the source. How the source made its calls: active means hit-call score of the fitted dose curve at least 0.9, where 1 is the maximum; inactive means score below 0.9.

For orientation: AC50 means the concentration at which the activity in the assay is half-maximal.

The test in a line: CCTE_Shafer_MEA_dev_correlation_coefficient_mean: CCTE's Neural Network Formation Assay for Mean Correlation Coefficient, Shafer Lab (AID 2284093).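 On AC50: well mean pairwise spike train correlation integrated as AUC over recording days 5 to 12; potency fitted for loss of correlation relative to DMSO vehicle wells.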 A digest of the protocol:
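Spontaneous activity recorded on days 5, 7, 9 and 12 post-plating; pairwise spike correlations are averaged across active electrodes and collapsed to an area-under-curve. Rat cortical cultures are dosed from plating through 12 days, with compound renewed at media changes.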
As for `COP(=O)(OC)O/C(=C\Cl)c1cc(Cl)c(Cl)cc1Cl`, the outcome was inactive.

`Cn1sc(Cl)cc1=O`: the AC50 is 4.5 µM (active).

`O=C1C2(Cl)C3(Cl)C4(Cl)C(Cl)(Cl)C5(Cl)C3(Cl)C1(Cl)C5(Cl)C24Cl` (stereo unspecified): the AC50 was 1.15 µM (active).

With `C=C(C)C(=O)[O][Sn]([CH2]CCC)([CH2]CCC)[CH2]CCC`, the AC50 is 0.0288 µM (active).

For the molecule `CCC(=O)C(CC(C)N(C)C)(c1ccccc1)c1ccccc1` (stereo unspecified), the concentration at half-maximal activity (AC50) was 7.25 µM (active).

In the case of `CC(=O)[O][Hg][c]1ccccc1`, the AC50 is 0.0159 µM (active).

On to `ClC1(Cl)C2(Cl)C3(Cl)C4(Cl)C(Cl)(Cl)C5(Cl)C3(Cl)C1(Cl)C5(Cl)C24Cl` (stereo unspecified), for which the half-maximal activity concentration (AC50) is 2.41 µM (active).

In the case of `CCOP(=S)(OCC)Oc1nc(Cl)c(Cl)cc1Cl`, the half-maximal activity concentration (AC50) was 23.5 µM (active) and 15 µM (active) and 20.4 µM (active).

With `O=C(O)C(F)(F)C(F)(F)C(F)(F)C(F)(F)C(F)(F)C(F)(F)C(F)(F)C(F)(F)C(F)(F)C(F)(F)F`, the molecule was called inactive.

Regarding `O=C(O)C(F)(F)C(F)(F)C(F)(F)C(F)(F)C(F)(F)C(F)(F)F`, the molecule was called inactive.

For `CC(C)(C)c1cc(O)ccc1O`, the AC50 is 6.2 µM (active).
